Measurements as given in PubChem BioAssay AID1159580 (chemical genetic matrix, 2015).
The whole screen tested about 5,500 compounds, of which about 2,000 (36%) were called active. Another 18% or so got no clear call; they are omitted. No stated cut-off is given here; in the data, active means normalized growth mostly below about 0.91 (no sharp cut-off); inconclusive means no clear call, values can overlap the other calls; inactive means mostly above about 0.92. Some of the results follow.

Experiment: chemical genetic growth profiling, strain panel (AID 1159580);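 further: tested at 20 µM; growth read once vehicle control cultures reached saturation at 30 °C; 1 = growth at the plate median or of vehicle wells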
Settings: growth OD

Measured: normalized growth

CC(C)Nc1nc(Cl)nc(NC(C)C)n1
inactive: S. cerevisiae deletion strains, locus YJR075W, strain HOC1, stronger effect = lower value 1.01 | S. cerevisiae deletion strains, locus YKL009W, strain mrt4, stronger effect = lower value 1.01 | S. cerevisiae deletion strains, locus YKL068W, stronger effect = lower value 1.01 | S. cerevisiae deletion strains, locus YKL085W, strain MDH1 (second series), stronger effect = lower value 1 | S. cerevisiae deletion strains, locus YKL085W, strain MDH1, stronger effect = lower value 1 | S. cerevisiae deletion strains, locus YKL160W, strain elf1, stronger effect = lower value 1 | S. cerevisiae deletion strains, locus YKL190W, strain CNB1, stronger effect = lower value 1.01 | S. cerevisiae deletion strains, locus YKR001C, strain vps1, stronger effect = lower value 1.01 | S. cerevisiae deletion strains, locus YKR026C, strain gcn3, stronger effect = lower value 0.994 | S. cerevisiae deletion strains, locus YKR091W, strain srl3, stronger effect = lower value 0.998 | S. cerevisiae deletion strains, locus YLL001W, strain dnm1, stronger effect = lower value 1.01 | S. cerevisiae deletion strains, locus YLL026W, stronger effect = lower value 0.991 | S. cerevisiae deletion strains, locus YLL041C, strain sdh2, stronger effect = lower value 1 | S. cerevisiae deletion strains, locus YLR027C, strain aat2, stronger effect = lower value 0.995 | S. cerevisiae deletion strains, locus YLR039C, strain RIC1, stronger effect = lower value 0.995 | S. cerevisiae deletion strains, locus YLR058C, strain SHM2, stronger effect = lower value 1.01 | S. cerevisiae deletion strains, locus YLR102C, strain apc9, stronger effect = lower value 1.02 | S. cerevisiae deletion strains, locus YLR113W, strain HOG1, stronger effect = lower value 1 | S. cerevisiae deletion strains, locus YLR221C, strain rsa3, stronger effect = lower value 0.994 | S. cerevisiae deletion strains, locus YLR258W, strain gsy2, stronger effect = lower value 1 | S. cerevisiae deletion strains, locus YLR262C, strain YPT6 (second series), stronger effect = lower value 0.935 | S. cerevisiae deletion strains, locus YLR262C, strain YPT6, stronger effect = lower value 0.984 | S. cerevisiae deletion strains, locus YLR268W, strain sec22, stronger effect = lower value 0.992 | S. cerevisiae deletion strains, locus YLR320W, strain mms22, stronger effect = lower value 0.995 | S. cerevisiae deletion strains, locus YLR330W, strain CHS5, stronger effect = lower value 1.01 | S. cerevisiae deletion strains, locus YLR342W, strain FKS1 (second series), stronger effect = lower value 1.01 | S. cerevisiae deletion strains, locus YLR342W, strain FKS1, stronger effect = lower value 1.01 | S. cerevisiae deletion strains, locus YLR357W, strain rsc2, stronger effect = lower value 0.95 | S. cerevisiae deletion strains, locus YLR370C, strain arc18, stronger effect = lower value 1 | S. cerevisiae deletion strains, locus YLR371W, strain rom2, stronger effect = lower value 1.01 | S. cerevisiae deletion strains, locus YLR384C, strain iki3, stronger effect = lower value 1 | S. cerevisiae deletion strains, locus YLR418C, strain cdc73, stronger effect = lower value 0.979 | S. cerevisiae deletion strains, locus YML016C, strain PPZ1, stronger effect = lower value 1.01 | S. cerevisiae deletion strains, locus YML032C, strain rad52, stronger effect = lower value 1.01 | S. cerevisiae deletion strains, locus YML120C, strain ndi1, stronger effect = lower value 0.998 | S. cerevisiae deletion strains, locus YML124C, strain tub3, stronger effect = lower value 1.01 | S. cerevisiae deletion strains, locus YMR058W, strain fet3, stronger effect = lower value 1.01 | S. cerevisiae deletion strains, locus YMR078C, strain ctf18, stronger effect = lower value 1.02 | S. cerevisiae deletion strains, locus YMR125W, strain sto1, stronger effect = lower value 0.997 | S. cerevisiae deletion strains, locus YMR129W, stronger effect = lower value 0.994 | S. cerevisiae deletion strains, locus YMR205C, strain PFK2, stronger effect = lower value 0.985 | S. cerevisiae deletion strains, locus YMR223W, strain ubp8, stronger effect = lower value 1.01 | S. cerevisiae deletion strains, locus YMR231W, strain pep5, stronger effect = lower value 0.999 | S. cerevisiae deletion strains, locus YMR263W, strain SAP30, stronger effect = lower value 1.02 | S. cerevisiae deletion strains, locus YMR307W, strain GAS1, stronger effect = lower value 1.02 | S. cerevisiae deletion strains, locus YNL067W, strain RPL9B, stronger effect = lower value 0.999 | S. cerevisiae deletion strains, locus YNL071W, strain lat1, stronger effect = lower value 1 | S. cerevisiae deletion strains, locus YNL128W, strain TEP1, stronger effect = lower value 1 | S. cerevisiae deletion strains, locus YNL153C, strain GIM3, stronger effect = lower value 0.989 | S. cerevisiae deletion strains, locus YNL183C, strain NPR1, stronger effect = lower value 0.935 | S. cerevisiae deletion strains, locus YNL209W, strain ssb2, stronger effect = lower value 0.999 | S. cerevisiae deletion strains, locus YNL233W, strain BNI4, stronger effect = lower value 1.02 | S. cerevisiae deletion strains, locus YNL248C, strain rpa49, stronger effect = lower value 0.982 | S. cerevisiae deletion strains, locus YNL250W, strain rad50, stronger effect = lower value 1.01 | S. cerevisiae deletion strains, locus YNL271C, strain bni1, stronger effect = lower value 1.01 | S. cerevisiae deletion strains, locus YNL298W, strain CLA4, stronger effect = lower value 1.02 | S. cerevisiae deletion strains, locus YNL307C, strain MCK1, stronger effect = lower value 1.02 | S. cerevisiae deletion strains, locus YNL322C, strain KRE1 (second series), stronger effect = lower value 0.992 | S. cerevisiae deletion strains, locus YNL322C, strain KRE1, stronger effect = lower value 1.01 | S. cerevisiae deletion strains, locus YNR049C, strain mso1, stronger effect = lower value 1 | S. cerevisiae deletion strains, locus YNR052C, strain pop2, stronger effect = lower value 1.01 | S. cerevisiae deletion strains, locus YOL006C, strain TOP1, stronger effect = lower value 1.03 | S. cerevisiae deletion strains, locus YOL012C, strain htz1 0.789 | S. cerevisiae deletion strains, locus YOL147C, strain pex11, stronger effect = lower value 1.01 | S. cerevisiae deletion strains, locus YOR001W, strain rrp6, stronger effect = lower value 0.999 | S. cerevisiae deletion strains, locus YOR061W, strain CKA2, stronger effect = lower value 0.998 | S. cerevisiae deletion strains, locus YOR069W, strain VPS5, stronger effect = lower value 1.01 | S. cerevisiae deletion strains, locus YOR070C, strain gyp1, stronger effect = lower value 1.01 | S. cerevisiae deletion strains, locus YOR080W, strain dia2, stronger effect = lower value 0.994 | S. cerevisiae deletion strains, locus YOR083W, strain WHI5, stronger effect = lower value 1 | S. cerevisiae deletion strains, locus YOR106W, strain vam3, stronger effect = lower value 1.01 | S. cerevisiae deletion strains, locus YOR136W, strain idh2, stronger effect = lower value 1.01 | S. cerevisiae deletion strains, locus YOR144C, strain elg1, stronger effect = lower value 1 | S. cerevisiae deletion strains, locus YOR184W, strain ser1, stronger effect = lower value 1.02 | S. cerevisiae deletion strains, locus YOR231W, strain MKK1, stronger effect = lower value 0.978 | S. cerevisiae deletion strains, locus YOR265W, strain rbl2, stronger effect = lower value 1 | S. cerevisiae deletion strains, locus YOR270C, strain vph1, stronger effect = lower value 1.01 | S. cerevisiae deletion strains, locus YOR290C, strain snf2, stronger effect = lower value 1.02 | S. cerevisiae deletion strains, locus YOR316C, strain cot1, stronger effect = lower value 1.01 | S. cerevisiae deletion strains, locus YPL051W, strain arl3, stronger effect = lower value 0.997 | S. cerevisiae deletion strains, locus YPL055C, strain LGE1, stronger effect = lower value 0.983 | S. cerevisiae deletion strains, locus YPL078C, strain atp4, stronger effect = lower value 0.999 | S. cerevisiae deletion strains, locus YPL106C, strain sse1, stronger effect = lower value 1 | S. cerevisiae deletion strains, locus YPL240C, strain hsp82, stronger effect = lower value 1.01 | S. cerevisiae deletion strains, locus YPL241C, strain CIN2, stronger effect = lower value 1 | S. cerevisiae deletion strains, locus YPL256C, strain CLN2, stronger effect = lower value 0.966 | S. cerevisiae deletion strains, locus YPR119W, strain clb2, stronger effect = lower value 1.01 | S. cerevisiae deletion strains, locus YPR141C, strain kar3, stronger effect = lower value 1.02 | S. cerevisiae deletion strains, locus YPR163C, strain tif3, stronger effect = lower value 1 | S. cerevisiae deletion strains, locus YPR167C, strain met16, stronger effect = lower value 1.01 | S. cerevisiae deletion strains, strain wtn01, stronger effect = lower value 1.01 | S. cerevisiae strains, strain wild type, stronger effect = lower value 1
